Laboratory results: PubChem BioAssay (EPA / NIEHS)
Results filed as inconclusive are left out. Activity calls are given as the source filed them. The calls were made as follows, unless noted: active = hit-call score of the fitted dose curve at least 0.9, where 1 is the maximum; inconclusive = response in the unintended direction; inactive = score below 0.9.

How the values were obtained:
[1] = Tanguay_ZF_120hpf_PIG_legacy: (Legacy) Oregon State University Tanguay Lab 120 Hour Post-fertilization zebrafish Assay for Pigmentation Malformation (AID 2283650)
Outline: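 Dechorionated Tropical 5D wild-type embryos, one per well from 6 hpf, statically exposed at 28C in the dark until 120 hpf, 0.64% DMSO final. Pigmentation scored present/absent by brightfield microscopy; dead embryos not scored; fitted versus DMSO.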

[2] = Tanguay_ZF_120hpf_CIRC_legacy: (Legacy) Oregon State University Tanguay Lab 120 Hour Post-fertilization zebrafish Assay for Circulatory Malformation (AID 2283651)
Outline: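 Using wild-type Tropical 5D zebrafish, we exposed dechorionated embryos from 6 to 120 hpf in embryo medium with 0.64% DMSO. Circulatory defects were scored as present or absent; 5uM trimethyltin chloride served as positive control.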

[3] = read-out: solute carrier (SLC22A6), SLC22A6 (gene 9356); test: LTEA_HepaRG_SLC22A6: Life Technologies and Expression Analysis (LTEA) Assay for solute carrier (SLC22A6) using HepaRG (AID 2283653; active = hit-call score of the fitted dose curve at least 0.9, where 1 is the maximum; inactive = score below 0.9); conditions: mRNA level, 48 h; actives raise or lower the signal
Outline: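 Read-out is SLC22A6 transcript level by qRT-PCR, normalised to three housekeeping genes and fitted for gain or loss relative to 0.5% DMSO vehicle. Human HepaRG cells received chemicals at up to 100 uM for 48 h.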

[4] = Tanguay_ZF_120hpf_SWIM_legacy: (Legacy) Oregon State University Tanguay Lab 120 Hour Post-fertilization zebrafish Assay for Swim Bladder Malformation (AID 2283654);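 also: swim bladder malformation in each larva scored yes or no under brightfield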
Outline: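 Dechorionated wild-type Tropical 5D zebrafish embryos, one per well from 6 hpf, were statically exposed at 28C until 120 hpf in 0.64% DMSO. Swim bladder malformation scored as present/absent by brightfield microscopy; not scored in dead larvae.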

[5] = Tanguay_ZF_120hpf_NC_legacy: (Legacy) Oregon State University Tanguay Lab 120 Hour Post-fertilization zebrafish Assay for Notochord and Tail Malformation (AID 2283656)
Outline: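 Dechorionated 5D zebrafish, 1/well from 6 hpf; static exposure to 120 hpf, 28C, sealed, dark; final DMSO 0.64% v/v. NC scored binary (present/absent); dead embryos not scored. Fit vs DMSO baseline, gain direction.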

[6] = read-out: solute carrier (SLC10A1), SLC10A1 (gene 6554); test: LTEA_HepaRG_SLC10A1: Life Technologies and Expression Analysis (LTEA) Assay for solute carrier (SLC10A1) using HepaRG (AID 2283657; active = hit-call score of the fitted dose curve at least 0.9, where 1 is the maximum; inactive = score below 0.9); conditions: mRNA level, 48 h; actives raise or lower the signal
Outline: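 HepaRG cells (single lot) exposed 48 h in serum-free induction medium, 8-point half-log series from 100 uM top in 0.5% DMSO, duplicate. SLC10A1 mRNA by qRT-PCR normalised to ACTB, GAPDH, POLR2A; bidirectional fit versus DMSO.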

[7] = read-out: matrix metalloproteinase-1 (MMP1), MMP1 (gene 4312); test: LTEA_HepaRG_MMP1: Life Technologies and Expression Analysis (LTEA) Assay for matrix metalloproteinase-1 (MMP1) using HepaRG (AID 2283658; active = hit-call score of the fitted dose curve at least 0.9, where 1 is the maximum; inactive = score below 0.9); conditions: mRNA level, 48 h; actives raise or lower the signal
Outline: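 HepaRG, ~100,000 cells/well, 48 h pre-culture; serum-free induction medium; test chemical 8 conc (max 100 uM, half-log), duplicate, 48 h; 0.5% DMSO; qRT-PCR MMP1, housekeeping-normalized; gain/loss fit vs DMSO.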

[8] = Tanguay_ZF_120hpf_TR_legacy: (Legacy) Oregon State University Tanguay Lab 120 Hour Post-fertilization zebrafish Assay for Touch Response (AID 2283667)
Outline: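 Tropical 5D wild-type zebrafish embryos statically exposed to 120 hpf at 28°C, sealed and dark-covered, 0.64% DMSO final; touch response scored as present/absent by brightfield microscopy at 120 hpf. Trimethyltin chloride 5 uM positive control; dead embryos not scored.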

[9] = read-out: Cytochrome P450 (CYP24A1_1), CYP24A1 (gene 1591); test: LTEA_HepaRG_CYP24A1_1: Life Technologies and Expression Analysis (LTEA) Assay for Cytochrome P450 (CYP24A1_1) using HepaRG (AID 2283671; active = hit-call score of the fitted dose curve at least 0.9, where 1 is the maximum; inactive = score below 0.9); conditions: mRNA level, 48 h; actives raise or lower the signal
Outline: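 Differentiated human HepaRG cells in serum-free induction medium, exposed 48 h in duplicate to eight half-log concentrations from 100 uM top, 0.5% DMSO. Transcript measured by TaqMan qRT-PCR, normalised to ACTB, GAPDH, POLR2A; bidirectional fitting versus DMSO.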

[10] = CCTE_Padilla_ZF_144hpf_TERATOSCORE: (Legacy) CCTE's 144 Hour Post-fertilization zebrafish Assay Teratoscore, Padilla Lab (AID 2283679; active = hit-call score of the fitted dose curve at least 0.9, where 1 is the maximum; inactive = score below 0.9;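 also: zebrafish embryos with chorions exposed by immersion from 6-8 hpf to 5 dpf with daily renewal; teratogenicity score from eye scoring of death hatching and malformations at 144 hpf; higher score means more developmental defects relative to DMSO baseline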)
Outline: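 Larvae scored by eye at 144 hpf for death, hatching and malformations after a day in clean Hanks'. Before that, daily-renewed exposure at 80 uM (0.4% DMSO, 26C) from roughly 6-8 hpf through 5 dpf, 4 embryos per chemical.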

[11] = STM_H9_OrnithineISnorm_perc: Stemina devTOX quickPredict H9 human embryonic stem cell (hESC)-based Assay for Ornithine (ORN) Metabolite Biomarker, Normalized (AID 2283712; active = hit-call score of the fitted dose curve at least 0.9, where 1 is the maximum; inactive = score below 0.9;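 also: ornithine released into spent medium during last day measured by mass spectrometry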)
Outline: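 Cells: undifferentiated H9 hESC. Dosing: 72 h, media replaced every 24 h. Sample: final 24-h conditioned media, 40% acetonitrile. Read: UPLC-HRMS ornithine area vs 13C standard, % DMSO control.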

[12] = STM_H9_CystineISnorm_perc: Stemina devTOX quickPredict H9 human embryonic stem cell (hESC)-based Assay for Cystine (CYSS) Metabolite Biomarker, Normalized (AID 2283713; active = hit-call score of the fitted dose curve at least 0.9, where 1 is the maximum; inactive = score below 0.9)
Outline: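 Secreted cystine was measured by UPLC-HRMS in H9 hESC medium after 72h compound exposure with 24-hourly replenishment. Values are standard-normalized areas relative to 0.1% DMSO.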

[13] = STM_H9_OrnCyssISnorm_ratio: Stemina devTOX quickPredict H9 human embryonic stem cell (hESC)-based Assay for Ornithine (ORN):Cystine (CYSS) Ratio (AID 2283714)
Outline: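 Undifferentiated H9 hESCs exposed 72 h, media and compound replaced every 24 h; final 24-h conditioned media deproteinized and analysed by UPLC-HRMS against C13 spike-ins. Value is the internal-standard-normalized ORN/CYSS ratio versus 0.1% DMSO.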

[14] = CEETOX_H295R_MTT_cell_viability: Viability Assessment in the CeeTox HT-H295R MTT Assay (AID 2283718; active = hit-call score of the fitted dose curve at least 0.9, where 1 is the maximum; inactive = score below 0.9;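 as to AC50: curve fitted both ways so AC50 may mark viability loss or gain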)
Outline: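 Human H295R adrenal cells, prestimulated 48 h with 10 uM forskolin, were exposed 48 h to chemicals in 0.1% DMSO. Viability was measured in the same wells by MTT (0.5 mg/ml, 4 h, 37 C), absorbance 570/650 nm, as percent of controls.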

[15] = Tanguay_ZF_120hpf_ActivityScore_legacy: (Legacy) Oregon State University Tanguay Lab 120 Hour Post-fertilization zebrafish Assay Score for Activity (AID 2283742)
Outline: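 Dechorionated Tropical 5D embryos, one per well from 6 hpf, statically exposed to 120 hpf at 28 °C in 0.64% DMSO. Mortality and malformations scored binary by brightfield microscopy; activity score combines 18 endpoints, fitted positively versus DMSO.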

[16] = Tanguay_ZF_120hpf_TRUN_legacy: (Legacy) Oregon State University Tanguay Lab 120 Hour Post-fertilization zebrafish Assay for Truncated Body (AID 2283655)
Outline: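 Truncated body is recorded as a binary endpoint at 120 hpf by brightfield imaging of wild-type 5D larvae. Exposure runs statically from 6 hpf at 28C with 0.64% DMSO; embryos dying earlier are not scored.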

[17] = tested on: Thyroperoxidase (TPO), gene 54314; test: CCTE_Simmons_AUR_rTPO: CCTE's Amplex UltraRed Assay for Thyroperoxidase (TPO) Inhibition, Simmons Lab (AID 2283662);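 also: potency for loss of signal meaning inhibition of peroxidase activity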
Outline: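 Rat thyroid microsomes (5 ug protein) were incubated with test compound (8 concentrations, 5 nM–87.5 uM final, 0.5% DMSO), 25 uM Amplex UltraRed and 300 uM H2O2 in 200 mM phosphate buffer for 30 min at 37C in the dark; fluorescence read at 544/590 nm.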

[18] = CCTE_Simmons_CellTiterGLO_HEK293T: Viability Assessment in CCTE's Assays for Thyroperoxidase (TPO) Inhibition, Simmons Lab (AID 2283665);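 as to AC50: cells exposed to compound for 24 h before readout; actives reduce ATP signal below DMSO vehicle meaning cytotoxicity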
Outline: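 Cytotoxicity counter-screen: human HEK293T cells in low-serum (1% FBS) medium receive test chemical, 5 nM to 87.5 uM final, for 24 h; ATP is quantified by luciferase luminescence.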

Measured: AC50

COc1cc2c(c(OC)c1OC)-c1ccc(OC)c(=O)cc1[C@@H](NC(C)=O)CC2
active: [1] 22800 nM | [6] 107 nM | [8] 13300 nM | [9] 67 nM | [10] 61500 nM | [11] 15.9 nM | [12] 12.1 nM | [13] 12.7 nM | [14] 118 nM | [15] 36400 nM
inactive: [2] | [3] | [4] | [5] | [7]

c1ccc(C(O[C@@H]2CCCN(CCc3ccc4c(c3)OCO4)C2)c2ccccc2)cc1
active: [16] 38200 nM | [8] 53600 nM | [10] 2100 nM | [15] 36300 nM
inactive: [2] | [4] | [5]

CCc1ccc(O)c(C(C)(C)C)c1
inactive: [2] | [4] | [16] | [5] | [8] | [15]
active: [17] 13000 nM | [18] 12600 nM | [10] 25100 nM

CCCCCCOC(=O)CC(CC(=O)OCCCCCC)(OC(=O)CCC)C(=O)OCCCCCC
inactive: [1] | [2] | [16] | [8] | [15]

Cc1ccc(S(=O)(=O)NC(=O)NN2CCCCCC2)cc1
inactive: [2] | [4] | [16] | [5] | [18] | [8] | [15]
active: [17] 8680 nM

CCCCN1C(=O)[C@@H]([C@H](O)C2CCCCC2)NC(=O)C12CCN(Cc1ccc(Oc3ccc(C(=O)O)cc3)cc1)CC2
inactive: [1] | [2] | [16] | [5] | [8] | [11] | [15]
active: [12] 2260 nM | [13] 2140 nM

CCN(CC)C(=S)SSC(=S)N(CC)CC
inactive: [1] | [14]
active: [2] 5120 nM | [4] 1100 nM | [16] 904 nM | [5] 112 nM | [8] 2170 nM | [10] 183 nM | [11] 320 nM | [12] 682 nM | [13] 325 nM | [15] 831 nM

CCCCC(CC)C(=O)OCCOCCOCCOC(=O)C(CC)CCCC (configuration not stated)
active: [10] 4500 nM
inactive: [1] | [2] | [4] | [16] | [5] | [8] | [14] | [15]

CCCOc1ccc(S(=O)(=O)N2CCN(CC)CC2)cc1-c1nc2c(CC)n(Cc3ccccn3)nc2c(=O)[nH]1
inactive: [1] | [2] | [4] | [16] | [5] | [8] | [14] | [15]

NC(=O)N1c2ccccc2C=Cc2ccccc21
active: [12] 4320 nM | [13] 4180 nM | [15] 25.1 nM
inactive: [1] | [2] | [4] | [16] | [5] | [8] | [11]
